# Unmarked numbers belong to inactive results. The source made the active and inactive calls.
# Test: S. cerevisiae growth modulation with rapamycin, primary screen, strain BY4716, OD600, 96 h (AID 1091); note: test concentration not given here
# Details: higher = more signal, called active from +8 up or from −8 down
row,Structure (SMILES),z-score
1,COc1ccc(NC(=O)O[C@H]2[C@H](OC(=O)c3cc4ccccc4[nH]3)[C@@H](OC(=O)c3cc4ccccc4[nH]3)[C@@H](OC)O[C@@H]2CO)cc1,0.611
2,C=C(CCCC)C(=O)CC[C@H](OC(=O)c1cccnc1)c1ccc(OCCO)cc1,0.364
3,C=CCN1C(=O)[C@]2(Cc3ccccc3)N=C(c3ccc(OCCCO)cc3)O[C@@H]2c2ccccc21,1.46
4,CC(=O)NCCCC[C@@H]1NC(=O)[C@H]2C[C@@H](C(=O)NCCCCCNC(=O)CS)[C@@H](c3ccc(O)cc3)N2C1=O,1.76
5,C=CCC(OC(C)=O)[C@@H]1[C@@H](N(Cc2cc3ccccc3o2)C(=O)Cc2ccc(OC)cc2)c2cc(OCCCO)ccc2N1C(=O)c1ccc2ccccc2c1 (stereo not given in full),0.194
6,CC(c1ccccc1)C(O)C1C=CC2C(=O)N(c3ccccc3)C(=O)C2N1Nc1ccccc1 (stereo not given),0.442
7,COc1ccc([C@H]2C[C@H]3C(Br)=C[C@@]2(CO)C(=O)[C@]32CO2)cc1,0.241
8,COCCOC(=O)N1C(=O)[C@@]2(c3cc(C#CCCO)ccc31)[C@H](c1ccc(OCCO)cc1)N1[C@H](c3ccccc3)[C@H](c3ccccc3)OC(=O)[C@H]1[C@@H]2C(N)=O,6.06
9,CCCCN1CC=CC23O[C@@H]4/C=C\CCCOC(=O)C4[C@H]2C(=O)N(CCCCCO)[C@@H]3C1=O (stereo not given in full),-0.8
10,NCCCCCCNC(=O)[C@H]1C[C@H]2C(=O)N[C@@H](Cc3ccccc3)C(=O)N2[C@H]1c1cccc(OCCO)c1,-0.689
11,COc1ccc([Si](C)(C)[C@@H]2[C@@H](CCn3cc(CCO)nn3)O[C@]3(C(=O)N(Cc4cccc(N5C(=O)c6cccc7cccc5c67)c4)c4ccccc43)[C@H]2C)cc1,20.9 (active)
12,CC(=O)Nc1cc(Br)ccc1C(=O)NCc1ccccc1,-1.98
13,CCCCCN1CC=CC23O[C@@H]4C=CCOC(=O)[C@@H]4[C@H]2C(=O)N(C(C)CO)[C@@H]3C1=O (stereo not given in full),0.0795
14,CCOC(=O)C1=C[C@@H](C(C)C)N(S(=O)(=O)c2ccc(C)cc2)[C@H]1c1ccccc1F,7.3
15,CS(=O)(=O)CCOC(=O)C1=CC(CCCO)=CC(C2CC2)N(Cc2cc3c(cc2Br)OCO3)C=C1C(=O)OCCS(C)(=O)=O (stereo not given),-1.32
16,Cc1c(NC(=O)/C(C#N)=C/c2cccc([N+](=O)[O-])c2)c(=O)n(-c2ccccc2)n1C,-2.2
17,C=CCN1Cc2ccccc2[C@@H]2OC(c3ccc(OCCCO)cc3)=N[C@]2(CCS(=O)(=O)c2ccccc2)C1=O,3.51
18,C=CCNC(=O)[C@@H]1[C@H]2C(=O)O[C@H](c3ccccc3)[C@H](c3ccccc3)N2[C@H](c2ccc(OCCO)cc2)[C@@]12C(=O)N(C(=O)OCCOC)c1ccc(C#CCC(C(=O)OC)C(=O)OC)cc12,5.79

row,Structure (SMILES),z-score
1,CN1C(=O)C2C=CC(C(O)C=Cc3ccc([N+](=O)[O-])cc3)N(Nc3ccccc3)C2C1=O (stereo not given),-0.656
2,COCCOC(=O)N1C(=O)[C@@]2(c3cc(C#CC4=CCCCC4)ccc31)[C@H](c1ccc(OCCO)cc1)N1[C@H](c3ccccc3)[C@H](c3ccccc3)OC(=O)[C@H]1[C@@H]2C(=O)N1CCc2cc(OC)c(OC)cc2C1,4.01
3,CC(C)CN1C(=O)[C@@]2(c3ccc([N+](=O)[O-])cc3)CC(=O)N(C3CCCCC3)[C@@H]2c2ccc(CO)cc21,-1.78
4,C#CCN1[C@H](/C=C/C2CC2)[C@H](Cc2ccccc2)OC(=O)[C@@H]1Cc1ccccc1,0.79
5,COc1ccccc1CN1C(=O)c2ccccc2[C@@]2(Cc3ccccc3N(CCCN(C)C)C2=O)[C@@H]1c1ccc(CO)cc1,-1.35
6,COC(=O)[C@@]1(CCC(=O)OC(C)(C)C)N=C(c2ccc(OCCCO)cc2)O[C@H]1c1ccccc1,3.15
7,O=C(O)[C@@]1(CCS(=O)(=O)c2ccccc2)N=C(c2ccc(OCCCO)cc2)O[C@H]1c1ccccc1,-0.934
8,C=CCN(Cc1ccccc1)C(=O)C(c1cccs1)N(C(=O)/C=C\C(=O)O)c1ccc(CCOCCO)cc1 (stereo not given),-0.391
9,CC(C)NC(=O)[C@@H]1c2ccccc2C(=O)N(C(C)C)[C@H]1c1ccc(CO)cc1,0.386
10,C=CCC(OC(C)=O)[C@@H]1[C@@H](N(Cc2ccc(-c3cccc(C(F)(F)F)c3)o2)C(=O)c2cccc3ccccc23)c2cc(OCCCO)ccc2N1C(=O)Cc1ccc2ccccc2c1 (stereo not given in full),0.133
11,COc1ccc([Si](C)(C)[C@@H]2[C@@H](CCn3cc([C@H](O)c4ccccc4)nn3)O[C@]3(C(=O)N(Cc4cccc(N5CCC5=O)c4)c4ccccc43)[C@H]2C)cc1,2.14
12,O=C(NCCN1CCOCC1)[C@@H]1c2ccccc2C(=O)N(Cc2cc(C(F)(F)F)cc(C(F)(F)F)c2)[C@H]1c1ccc(CO)cc1,0.0371
13,C=C(CCCC)/C(=C/C[C@H](OC(C)=O)c1ccccc1OCCO)c1cnc2ccccc2c1,0.826
14,COC(=O)[C@@]1(Cc2ccc(OC)cc2)[C@H]2c3cc(C(=O)N4CCCC4)n(CCc4ccc(O)c(O)c4)c3C[C@H]2CN1C(=O)c1ccccc1,0.751
15,Cc1ccc(S[C@]2(C(=O)NCC(C)C)CC(=O)N(Cc3cc(C(F)(F)F)cc(C(F)(F)F)c3)[C@@H]2c2ccc(CO)cc2)cc1,-0.429
16,O=C(NC1CC1)[C@@H]1c2ccccc2C(=O)N(C2Cc3ccccc3C2)[C@H]1c1ccc(CO)cc1,-0.514
17,O=C1OCCC=C[C@H]2OC34C=CCN(CCN5CCOCC5)C(=O)[C@H]3N(CCCCCO)C(=O)[C@@H]4C12 (stereo not given in full),-0.379

# From PubChem BioAssay
